GRP78 ERSR act: induces the endoplasmic reticulum stress response in human glioma cells | U87-MG GRP78 promoter luciferase reporter, 16 h | Potency, µM, without a hit: at the top dose activation, actives largely listed as activators | hit rate 0.02% among 420,000 | AID 602332; also: series mostly up to about 76 µM; % of control where 0% means no effect; nearly all actives have a fitted effect of over 35% in size
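ERSR induction read as luciferase luminescence (Bright-Glo, 10 min at room temperature) in stably transfected human U87-MG glioma cells exposed to compounds for 16 h, using GRP78 as sensor.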
GLP-1R inv ag: GLP-1 receptor (human) inverse agonism; P43220; HEK293 GLP-1R CRE-luciferase, luminescence, 24 h; GLP-1R form is constitutively active; Potency, µM (top dose mostly 38.3 µM), for the others: at the top dose activity change, negative = inhibition, usual class: inhibitors; hit rate 1.6% among 410,000; AID 624417; also: % is scaled to controls: 0 for no effect and ±100 for the full control effect; nearly all actives have a fitted effect of over 55% in size
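Readout was luciferase luminescence, measured 12 min after detection reagent at room temperature. Beforehand, GLP-1R reporter HEK293 cells had sat 12 h, then received compounds for 24 hr at 37 deg C.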
PTHR1 agonist: activates the human parathyroid hormone receptor PTHR1; Q03431; HEK293 GP2 PTHR1 cells, GloSensor cAMP luminescence, 1 h; Potency, µM (top dose mostly 115 µM), without a hit: at the top dose activation, actives largely listed as activators; hit rate 0.075% among 410,000; AID 743266; also: nearly all actives have a fitted effect of over 55% in size
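HEK-293-derived GP2 cells expressing PTHR1 and a GloSensor cAMP reporter, 3,000/well, plated overnight, given luciferin plus IBMX (each 0.5 mM as added) for 1 h at 37 °C, then compound for 1 h at 37 °C. Luminescence was read after 15 min at room temperature.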
GLS inhibitor: inhibitors of human glutaminase (GLS) | GLS enzymatic activity, qHTS titration | Potency, µM (top dose mostly 45.5 µM), for inactives: at the highest dose activity change, negative = inhibition, usual class: inhibitors | hit rate 0.21% among 410,000; also: % is scaled to controls: 0 for no effect and ±100 for the full control effect
Target sequence (O94925 whole entry, looked up): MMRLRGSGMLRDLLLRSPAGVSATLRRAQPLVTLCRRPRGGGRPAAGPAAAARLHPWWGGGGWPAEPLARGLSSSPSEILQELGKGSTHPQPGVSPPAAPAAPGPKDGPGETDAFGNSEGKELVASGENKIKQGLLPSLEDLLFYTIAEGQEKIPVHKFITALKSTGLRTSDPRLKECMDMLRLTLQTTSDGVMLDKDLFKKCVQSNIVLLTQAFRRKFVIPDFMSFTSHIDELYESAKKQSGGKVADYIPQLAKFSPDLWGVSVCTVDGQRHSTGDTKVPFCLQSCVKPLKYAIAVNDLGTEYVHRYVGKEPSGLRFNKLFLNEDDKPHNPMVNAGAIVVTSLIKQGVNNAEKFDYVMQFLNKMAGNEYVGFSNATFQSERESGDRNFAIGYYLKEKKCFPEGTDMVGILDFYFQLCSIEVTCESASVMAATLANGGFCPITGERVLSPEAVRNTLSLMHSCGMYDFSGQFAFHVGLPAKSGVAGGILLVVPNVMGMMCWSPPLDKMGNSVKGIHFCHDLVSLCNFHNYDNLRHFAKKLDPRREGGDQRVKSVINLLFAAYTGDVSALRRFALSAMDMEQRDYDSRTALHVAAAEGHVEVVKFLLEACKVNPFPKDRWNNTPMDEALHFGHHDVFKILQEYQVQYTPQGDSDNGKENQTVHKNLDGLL
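Two-point fluorescence kinetic (t0, 30 min RT) for hKGA; glutamate detected via glutamate oxidase–HRP–Amplex Red. Substrate: 1 mM L-glutamine solution; buffer 45 mM KH2PO4, pH 8.2.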
GLP1R ag: activates the human GLP-1 receptor; P43220; HEK293 GLP-1R CRE-luciferase, luminescence, 4-6 h; cells express a hypersensitive GLP-1R form; Potency, µM (series often up to 45.6 µM), without a hit: top-dose activation, hits mostly activators; hit rate 0.007% among 380,000; also: % of control where 0% means no effect
12-LOX inh: ALOX12 (human) lipoxygenase inhibition | hit rate 1.1% among 580,000 | purified 12hLO, xylenol orange hydroperoxide absorbance | AID 1671190 | Potency, µM (top dose mostly 108 µM), inactives show at the highest dose activity change, negative = inhibition, usual class: inhibitors; also: % is scaled to controls: 0 for no effect and ±100 for the full control effect
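Purified human 12hLO at 150 nM in 25 mM Hepes, 0.01% Triton X-100, pH 7.0, preincubated 15 min at room temperature with compound. Reaction started with 40 uM arachidonic acid, 30 min at room temperature. Hydroperoxide measured by Fe-xylenol orange, 573/405 nm absorbance ratio.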
An asterisk follows results filed as active; i = inactive; u = inconclusive; x = no result shown; [ ] = dose if it differs, or a comment. Shown are actives, neighbours in structure and some others; about 2.3% of the full set was active somewhere. Calls follow the shape of the dose curve; as a rule, active = well fitted curve in the direction sought with a large enough effect; inconclusive = small, poorly fitted or top-dose-only effect, or another doubt; inactive = no such curve, though single readings can be large; an effect the other way counts as inactive or inconclusive. Potency is read from the fitted curve at half-maximal effect.

SMILES	GRP78 ERSR act	GLP-1R inv ag	PTHR1 agonist	GLS inhibitor	GLP1R ag	12-LOX inh
CCNc1nc(C23CC4CC(CC(C4)C2)C3)cs1	-2%	2.8µM*	-77%	6%	5%	u
COc1cc(/C=C/CN2CCC(C(=O)NC(c3ccc(F)cc3)c3ccc4ccccc4n3)CC2)ccc1OC(C)=O (configuration not stated)	u	10µM*	-45%	3%	-5%	u
Oc1ccc(-c2nc(C3CC3)nc3c2CCN(Cc2ccccc2C(F)(F)F)CC3)cc1	x	x	x	x	x	4%
Cc1ccc(-c2cc(-c3ccc(C)o3)nc(N)c2C#N)cc1	4%	15%	i	21%	6%	1µM*
CCCCCCCCCCCCCCCC[N+](C)(C)Cc1ccccc1	-10%	x	x	32µM*	-6%	u
Cc1ccc(S(=O)(=O)NC2CC(C)(C)NC(C)(C)C2)c(C)c1C	1%	u	i	23%	0%	0%
COc1ccccc1CN(C)C(=O)C(NC(=O)Cc1cccc2ccccc12)C(C)C (configuration not stated)	-7%	10µM*	-16%	0%	18%	-18%
CC(C)(C)c1ccc(OCC(O)CN2CCN(C(=O)c3ccccc3)CC2)cc1 (configuration not stated)	-4%	10µM*	-2%	-3%	6%	-61%
Cc1ccc(/C=N\NC(=O)c2cccnc2)s1	x	x	x	x	x	0%
CCNC(=O)[C@@H]1CCCN1C1(C(=O)NC)CCOCC1	x	x	x	x	x	-1%[176 µM]
OC(COc1ccccc1)CN(Cc1ccccc1)CC(O)COc1ccccc1 (configuration not stated)	-4%	u	i	-2%	-2%	-3%
COC1C(=O)N(C2CCN(S(=O)(=O)Cc3ccccc3F)CC2)C12CCOCC2 (configuration not stated)	x	x	x	x	x	37%
COCCNC(=S)N1CCC(C(=O)c2ccc(Cl)cc2)CC1	0%	u	-61%	0%	11%	1%
S=C(NCc1ccccc1)Nc1ccc(Cl)cc1	1%	u	-33%	0%	8%	u
CCCCC1Cc2[nH]c(=S)[nH]c(=O)c2C(C(C)C)O1 (configuration not stated)	x	16%	-25%	-15%	-3%	0%
CCc1cc(N2CCC(NCCc3cccc(Cl)c3)CC2)nc(C)n1	x	x	x	x	x	32%
CC(C)(C)c1ccc(S(=O)(=O)/N=C2\C=C(NS(=O)(=O)c3ccccc3)C(=O)c3ccccc32)cc1	3%	u	-12%	-6%	2%	25µM*
C=CCN(Cc1cccs1)C(=O)c1ccncc1	x	x	x	x	x	-10%
O=C(C(=Cc1ccc(O)cc1)c1ccccc1)c1ccccc1	x	x	-93%	x	x	u
COC(=O)c1sccc1S(=O)(=O)N(CC(=O)Nc1cc(C)ccc1C)c1ccc(C)c(C)c1	-3%	13µM*	i	4%	x	-15%
Brc1ccc(CN2CCc3nc(N4CCN(c5ncccn5)CC4)ncc3C2)cc1	-4%	-22%	-44%	-1%	x	u
c1ccc(NCc2cccs2)cc1	x	x	x	x	x	-18%
Cc1cc(C)c(S(=O)(=O)NC2CC(C)(C)NC(C)(C)C2)cc1Br	-2%	11µM*	i	-16%	-1%	-29%
COc1ccc(-c2noc([C@@H]3C[C@@H](O)CN3Cc3cccc(C#N)c3)n2)cc1	x	x	x	x	x	1%[176 µM]
O=C(O)Cc1sc(-c2cccnc2)nc1-c1ccc(Br)cc1	-5%	7%	-21%	-1%	-3%	35µM*
SMILES	GRP78 ERSR act	GLP-1R inv ag	PTHR1 agonist	GLS inhibitor	GLP1R ag	12-LOX inh
COc1ccc(CCN2C(=O)CSC2=S)cc1OC	-11%	5.6µM*	-12%	17%	2%	u
N#Cc1ccccc1Cn1cc(C#N)c2ccccc21	-3%	u	-11%[57.5 µM]	6%	3%	1%
CC(C)C[C@@H](CN1CCCC1CN1C(=S)NC[C@@H]1Cc1ccc(O)cc1)N1C[C@H](Cc2ccc(O)cc2)N(CC2CCCCC2)C1=S (some centres not stated)	-11%	11µM*	i	36%	-1%	u
O=C1c2ccccc2NC(c2ccc(-c3ccc(C(F)(F)F)cc3)o2)N1O (configuration not stated)	-4%	x	-22%	19%	-1%	28µM*
Cn1c(N)c(-c2csc(Nc3ccccc3)n2)c(=O)n(C)c1=O	x	x	x	x	x	45µM*
CCN(C(=O)CSc1nc(-c2ccc(C(C)C)cc2)no1)c1ccccc1	-3%	11µM*	-51%	-4%	x	-21%
CCOC(=O)CSC1=C(C#N)C(c2ccc(Cl)cc2)CC(=O)N1 (configuration not stated)	-3%	8%	-76%	1%	-2%	u
CCOc1cc(/C=C/C(=O)c2ccc(C)cc2)cc(Br)c1O	x	x	x	x	x	40µM*
O=C(CSc1nnc(Cc2cc(=O)[nH]c(=O)[nH]2)n1-c1ccc(F)cc1)c1ccccc1	x	x	x	x	x	-11%
c1ccc(-c2cc3ccccc3nc2N2CCCC2)cc1	-5%	2.5µM*	i	6%	-1%	0%
O=C(/C=C/c1ccc(Br)cc1)N1CCN(c2cccc(C(F)(F)F)c2)CC1	-4%	10µM*	-84%	-11%	-2%	-23%
Cc1[nH]n(-c2ccccc2)c(=O)c1/C=N/O	-7%	0%	i	0%	-4%	10%
COc1ccc(NC(=O)c2nn(-c3ccccc3C)c(=O)cc2OC)cc1	x	x	x	x	x	-17%
Oc1ccc2ccccc2c1CN1CCOCC1	-2%	-21%	i	-33%	3%	7.1µM*
O=C(CCNC(=O)c1ccccc1Cl)Nc1nc(-c2ccccc2Cl)cs1	9%	7.9µM*	-21%	-18%	1%	u
CCCCNC(=S)Nc1ccccc1Cc1ccccc1	1%	11µM*	-31%	-15%	7%	u
NNc1cc(Cl)c(Cl)cc1[N+](=O)[O-]	x	x	x	x	x	99%
CCOC(=O)CCNC(=O)N1CCCCCC1c1ccc(C)s1 (configuration not stated)	x	x	x	x	x	5%
CC(C)SC1=NC(C)(C)C=C(/C=C/c2c(Cl)cccc2Cl)N1	14%	2.8µM*	i	-4%	-13%	x
CCN1c2cc(C(=O)NC3CCCCCC3)ccc2C(=O)N2CCCCCC21 (configuration not stated)	x	x	x	x	x	-7%
Cc1cccn2cc(CSc3nnc4c(Cl)cc(C(F)(F)F)cn34)nc12	x	x	x	x	x	-38%
CCOc1ccc(S(=O)(=O)N2CCCCC2)cc1NC(=O)Cc1cc(OC)c(OC)c(OC)c1	-2%	14%	-9%	-5%	3%	-4%
Cc1cnc(NC(=O)[C@H](C)N2C(=O)C3CCCCC3C2=O)s1 (some centres not stated)	0%	36%	-5%	-10%	0%	14%
CN(C)C(=S)NC(=O)C12CC3CC(C)(CC(C)(C3)C1)C2	-2%	-29%	-1%	15%	6%	372%

Compound activity deposited in PubChem BioAssay by National Center for Advancing Translational Sciences (NCATS).
